Results: the supplement of paper PMC3334620
Whole data set: some 33,000 sequences, median “E-score (-0.5 to 0.5)” near -0.012, cut for the highest 2% near 0.27. For the sample, the highest values were picked, then their nearest neighbours and some sequences at random.

Each sequence was assayed against T1, Vhr1 (UniProt P40522) (assay: PBM E-score (8-mer binding enrichment) (E-score (-0.5 to 0.5)); higher = stronger / more preferred TF binding). Settings: protein concentration: 200 nM; construct: GST-full length.
T1 sequence: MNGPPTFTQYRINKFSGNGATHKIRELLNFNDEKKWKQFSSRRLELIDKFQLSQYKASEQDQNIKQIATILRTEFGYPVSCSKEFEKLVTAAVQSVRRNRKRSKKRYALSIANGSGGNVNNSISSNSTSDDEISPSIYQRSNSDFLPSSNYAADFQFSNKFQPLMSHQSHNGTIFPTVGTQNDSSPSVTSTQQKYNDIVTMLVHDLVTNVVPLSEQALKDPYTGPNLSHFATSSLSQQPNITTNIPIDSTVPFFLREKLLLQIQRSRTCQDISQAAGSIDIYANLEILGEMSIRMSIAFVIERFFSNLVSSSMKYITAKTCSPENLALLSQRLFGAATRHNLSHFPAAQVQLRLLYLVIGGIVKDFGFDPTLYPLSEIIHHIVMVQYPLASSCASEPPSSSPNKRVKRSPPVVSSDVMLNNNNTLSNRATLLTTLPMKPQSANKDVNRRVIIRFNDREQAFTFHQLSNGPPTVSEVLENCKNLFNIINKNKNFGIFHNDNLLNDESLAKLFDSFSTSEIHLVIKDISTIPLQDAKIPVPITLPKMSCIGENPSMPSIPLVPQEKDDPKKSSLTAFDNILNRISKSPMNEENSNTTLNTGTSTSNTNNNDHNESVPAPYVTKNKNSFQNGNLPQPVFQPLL
Procedure: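 Universal 'all 10-mer' protein binding microarrays (Agilent AMADID 015681) probed with GST-tagged S. cerevisiae TFs (full-length or DBD) made by in vitro transcription/translation (PURExpress), about 100-200 nM. Bound TF was detected with fluorescent anti-GST. Each ungapped 8-mer (which stands for itself and its reverse complement) is scored by the PBM enrichment score (E-score), a modified Wilcoxon-Mann-Whitney statistic from -0.5 to +0.5, computed with the Universal PBM Analysis Suite. Scale: above 0.35 generally sequence-specific binding.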

Row | Sequence | PBM E-score
1 | CGTCAGGC | -0.213
2 | AAAATCTT | -0.316
3 | CAGATGTC | 0.105
4 | AGGAGGGA | -0.101
5 | CACCTAGA | -0.0265
6 | GGAAAGCC | -0.0802
7 | CCATAGGC | -0.172
8 | TCGAGCCA | -0.0584
9 | TACTAACA | 0.145
10 | ATATCATA | 0.216
11 | CTGACTTC | 0.195
12 | CTAATCAC | 0.27
13 | TATAGTGA | -0.0332
14 | GATGACCA | 0.13
15 | ACAACGCT | 0.0591
16 | ACCATGAG | 0.0389
17 | ATACATAC | 0.293
18 | CACCCGCG | 0.218
19 | GGTCACAC | 0.0719
20 | ATAGTGTC | 0.13
21 | CGGTCACC | 0.0171
22 | ACCCACAT | 0.271
23 | GGTGACCA | -0.0328
24 | CCATGCGA | 0.0318
25 | TAGAGTAA | -0.082

Row | Sequence | PBM E-score
26 | GGTCATCA | 0.136
27 | CCTAGTCC | -0.0886
28 | CTGATTCC | 0.261
29 | ACATGACT | 0.446
30 | ATCTCATC | 0.0646
31 | AGCCATTG | 0.172
32 | ACTGCCCC | -0.0425
33 | ATGAATCA | 0.423
34 | AAAGTCGC | 0.137
35 | AATCACTG | 0.374
36 | CACCAGCC | 0.143
37 | AACGAGCA | -0.0591
38 | GACGACGC | -0.049
39 | ATAGTCGC | 0.243
40 | TCTCATCA | -0.131
41 | AAACTGGG | -0.192
42 | GCCTCAAA | -0.0409
43 | CACAACGC | 0.134
44 | AATCATTA | 0.222
45 | CGCGCGCG | 0.286
46 | GCTACTCC | -0.145
47 | AACTAGTT | -0.125
48 | GACTCCGA | 0.428
49 | CCCCCACC | -0.341
50 | CTCACCCC | 0.318

Row | Sequence | PBM E-score
51 | ATGCAGTG | 0.276
52 | GAACCTGA | 0.0239
53 | ACCATGAC | 0.307
54 | GAAGATAC | 0.00993
55 | ATAGCGTA | -0.0276
56 | AAGTAGAC | -0.0556
57 | CTCACTGC | -0.102
58 | CCGACTTC | -0.223
59 | AGTAGTGA | 0.106
60 | ATTATTGC | -0.0063
61 | AGAAAATA | -0.0162
62 | ATCCTCCC | -0.107
63 | AGGTAATC | 0.104
64 | AATCAAGT | 0.174
65 | ACGAATCA | 0.336
66 | GCCCGCCC | 0.137
67 | AACCCTCC | -0.129
68 | GCTGAGCA | 0.149
69 | CCATCGAG | 0.0908
70 | AGGAGTCA | 0.479
71 | CGAATCCC | 0.00269
72 | CATCATGA | 0.276
73 | CTCGAGTC | 0.235
74 | GTTTATAA | -0.168
75 | AACTCAGC | -0.023

Row | Sequence | PBM E-score
76 | GCTGCGCC | 0.0437
77 | CTCATAAC | 0.00985
78 | CGCCCGAC | 0.342
79 | AACAGACT | 0.0598
80 | AGATCGAC | -0.0907
81 | CATATCGG | 0.0424
82 | ACGAAGCA | 0.00046
83 | ATGTGCGC | -0.0331
84 | ACCCATAC | 0.222
85 | AATGACTG | 0.271
86 | CATCATAG | 0.266
87 | ACGACCCT | -0.139
88 | ATCCATCA | 0.289
89 | ACACATAG | 0.102
90 | CGCTTAAC | -0.225
91 | TCAAGCGA | -0.0594
92 | AGAATCAA | 0.0929
93 | CATAGTCA | 0.37
94 | AGGTGACT | 0.425
95 | AGTCATTG | 0.389
96 | GGCTCCTA | -0.136
97 | CCCAACCA | 0.275
98 | AGCTCTAA | -0.127
99 | CAGTACTC | 0.117
100 | AATCATTC | 0.251

Row | Sequence | PBM E-score
101 | ATTGACTA | 0.236
102 | AGATTCAA | -0.133
103 | GACGAGTC | 0.276
104 | GGCCAGGA | -0.105
105 | CACGAATA | 0.066
106 | CAGCGCAC | -0.152
107 | AGGAGACG | -0.176
108 | CCGGTCCG | 0.112
109 | CGGCACGC | -0.0534
110 | TACGTCAA | -0.139
111 | ATGGCTCG | 0.231
112 | ACACTAAA | 0.238
113 | CCCGACTC | 0.426
114 | GATAGTCC | 0.0259
115 | AGTCGGCG | 0.293
116 | ACAATATG | 0.325
117 | GTTCTTGA | -0.0686
118 | GGGACACA | 0.297
119 | CATTCGCG | 0.279
120 | ATGGGTGC | 0.0292
121 | CCACACCA | 0.141
122 | GCTAGCCA | -0.17
123 | ACGTCAGA | -0.0949
124 | ACAGTCAC | 0.242
125 | ATCGCAAT | 0.157

Row | Sequence | PBM E-score
126 | AATGGCTC | 0.137
127 | CAGATTCA | -0.232
128 | GTAGCTTA | 0.00186
129 | ACCATGTG | 0.295
130 | GGTTAGAC | -0.00016
131 | GGATTCAA | -0.0312
132 | ATGAATCC | 0.0842
133 | ATCCATAC | 0.0581
134 | AGGCAGCC | -0.0232
135 | CGGAATCA | 0.412
136 | CTGTCACA | 0.025
137 | CCTCATGA | 0.0599
138 | GAGTCGAC | 0.294
139 | ATTATACC | 0.112
140 | AGTCACGC | 0.426
141 | CCCAACTC | 0.134
142 | ACTCACTG | 0.265
143 | CCGGAGTA | 0.0674
144 | ACACTGCA | 0.0651
145 | AGTCGGCA | 0.282
146 | GACTACCA | 0.306
147 | AAAATTCA | -0.128
148 | ACTTGGGA | -0.155
149 | GGCGGGCA | 0.198
150 | GTCACGTA | 0.13

Row | Sequence | PBM E-score
151 | ATCTGTAC | 0.0611
152 | CCACACAC | 0.143
153 | GCCGCGGC | 0.237
154 | CGAGTCCG | 0.286
155 | CACAATGA | 0.286
156 | ACACACCG | 0.223
157 | GAACTAGC | -0.118
158 | TGCAGCAA | 0.114
159 | GCAGCCCA | 0.0376
160 | GGACTCCC | 0.0918
161 | CTCTGGAC | 0.0126
162 | AAGATTTG | -0.09
163 | AACAGTCA | 0.192
164 | AACCTCTC | -0.172
165 | CTTTAGAA | -0.238
166 | CTGTCATA | 0.0334
167 | TCCCGCCA | 0.0546
168 | AACGACTC | 0.292
169 | GGGAGTTA | -0.144
170 | GGAACCAA | 0.171
171 | ACCCGCCG | 0.197
172 | GTGGAGAA | -0.13
173 | ATGAACCA | 0.294
174 | AGGATGAC | 0.112
175 | ATGTGTTA | 0.195

Row | Sequence | PBM E-score
176 | TAGTTATA | 0.00574
177 | AACTCCTA | 0.017
178 | ACTTCTTG | -0.106
179 | ATTCATAG | 0.0981
180 | TTTATAAA | -0.0811
181 | CTGATTTC | -0.00794
182 | CATACTAG | 0.238
183 | AGTTTGAT | 0.0522
184 | GCCGCCCC | 0.0606
185 | ATCTTCTG | -0.113
186 | GACTACTC | 0.31
187 | ATCATTAG | 0.148
188 | ACAAGTGA | -0.154
189 | ACACCTGC | 0.0726
190 | AGAGTTTG | 0.0245
191 | CGTCGGCC | -0.143
192 | GTGGCTTA | -0.111
193 | AGGCTGGC | 0.00081
194 | GCACTGAC | 0.0316
195 | GTTGATAA | 0.109
196 | CGAGTCGA | 0.224
197 | GAATCAAC | 0.247
198 | CTGCACAA | -0.0636
199 | AGGATCCA | 0.0343
200 | ATGTGTCA | 0.143

Row | Sequence | PBM E-score
201 | AACCAACT | 0.0869
202 | AGTCGCTA | 0.174
203 | ATAGGCAA | -0.246
204 | ACCCAGCT | 0.0775
205 | ACGCACAT | 0.0403
206 | ACTCAGGG | 0.27
207 | GAGGGCTA | -0.228
208 | AGAACGAC | 0.00162
209 | GTTGCCTA | -0.162
210 | AGCTGCCT | -0.219
211 | ATGCAGTA | 0.0873
212 | ATCAGGCC | -0.0546
213 | AGATGACC | -0.0573
214 | CTGGGTCA | 0.11
215 | AATGAGTG | 0.157
216 | GCAGTCTA | -0.0301
217 | GACTCACC | 0.469
218 | ACAGAGTC | 0.296
219 | AGAATAGG | 0.026
